Source: PubChem BioAssay
HIF-2a inh: inhibitors of HIF-2a | 786-0 RCC cells HIF-2a reporter, luciferase luminescence, overnight | actives 0.72% (n = 360,000) | inhibition, % at 18.8 µM;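 active means inhibition of the luminescence signal of 40% or more relative to plate controls, in a single-dose primary screen at 18.75 µM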
CF NFkB block: inhibitors of cystic fibrosis induced NF-kB; actives 0.86% (n = 360,000); KKLEB NF-kB-GFP reporter, PAF-induced, GFP fluorescence overnight; AID 588850; inhibition, % at 5 µM;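 active means at least 50% inhibition at 5 µM, scaled per plate between neutral and stimulator controls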;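 further: PAF is a Pseudomonas aeruginosa culture filtrate used as stimulus; plate controls were PAF-stimulated DMSO wells for no effect and unstimulated DMSO wells for full effect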
KKLEB tox: counter-screen for CF NF-kB inhibitors: cytotoxicity; activity change (cytotoxicity), % at 5 µM; KKLEB CF airway cells viability, ATPlite luminescence, overnight; active compounds read low; cells stimulated with P. aeruginosa culture filtrate; AID 602141; actives 0.36% (n = 360,000);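 active means corrected activity change at or below -50% at 5 µM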
TWEAK-Fn14 inh: inhibitors of TWEAK-Fn14 interaction signaling; TWEAK-stimulated Fn14 reporter cells, luciferase luminescence, 8 h; inhibition, % at 10 µM; actives 2% (n = 360,000); AID 1159606; in the data active means inhibition above about 50%
TROY signal inh: TROY signaling inhibition | inhibition, % at 10 µM | actives 0.98% (n = 360,000) | Q293 LMP1-TROYcd NF-kB luciferase reporter, 4 h;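 active means compounds whose plate-normalised and pattern-corrected inhibition of the luciferase reporter signal at the single screening dose is 50% or more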
Peg3 prom inh: reduces Peg3 promoter-driven luciferase expression in HeLa. HeLa PEG-Prom luciferase reporter, luminescence, overnight. inhibition, % at 20 µM. actives 1.7% (n = 360,000). AID 588405;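 active means inhibition of at least 50% at 20 µM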
An asterisk follows results filed as active; . = not tested or not shown. In the library only some 4% were active in any assay of this set; here they are far more common.

SMILES | HIF-2a inh | CF NFkB block | KKLEB tox | TWEAK-Fn14 inh | TROY signal inh | Peg3 prom inh
Cc1ccc(C(=O)Oc2cc(N)n(S(=O)(=O)c3ccc(F)cc3)n2)cc1 | 7.8 | 25.3 | -3.0 | 78.7* | 44.3 | 10.1
O=S(Cc1ccc(Br)cc1)Cc1nnc(SCc2ccc(Cl)cc2)n1-c1ccccc1 (configuration not stated) | -1.7 | 8.0 | -4.7 | 55.4* | 31.2 | 9.6
N#C/C(=N\Nc1ccc([N+](=O)[O-])cc1)C(N)=S | -167.5 | 23.6 | 0.7 | 33.1 | 44.0 | -43.5
CC(=O)c1cccc(N(CC(=O)NC2CCCC2)C(=O)c2csnn2)c1 | 12.7 | 10.7 | 3.3 | -2.6 | -0.4 | -6.6
CC(=O)Oc1cc(O)c2c(=O)c(OC(C)=O)c(-c3ccc(OC(C)=O)c(OC(C)=O)c3)oc2c1 | -119.1 | 42.8 | -17.4 | 67.9* | 27.9 | -14.5
COc1ccc(S(=O)(=O)N2CCOCC2)cc1NC(=O)COC(=O)C1COc2ccccc2O1 (configuration not stated) | -161.3 | 1.7 | -6.6 | 43.3 | 69.3* | -193.3
CC1(C)CC(Cc2ccccc2C(F)(F)F)N(C(=O)OC(C)(C)C)C1 (configuration not stated) | 2.7 | . | . | . | . | .
Cc1ccc(NC(=O)c2cnn(-c3ccccc3)c2C)cc1 | -143.7 | -1.6 | -0.9 | 63.6* | 0.9 | -178.7
Cc1ccc(C)c(N2CCN(C(=O)CCS(=O)(=O)c3ccc4c(c3)CCN4C(=O)C3CC3)CC2)c1 | 14.0 | 4.8 | 10.1 | 1.4 | 20.0 | 7.2
COc1ccccc1CNC(=O)C1(C)CCN1C(=O)Cc1ccc(-c2ccccc2)cc1 (configuration not stated) | 13.4 | 12.1 | -8.5 | 17.1 | 14.8 | 20.9
COc1cc2c(cc1OC)C(c1ccc(-c3ccc(Cl)cc3Cl)o1)=NCC2 | -3.7 | 6.2 | -31.0 | 50.4* | 35.2 | 45.3
O=C(c1ccccc1)c1c[nH]c(C(=O)C(Cl)(Cl)Cl)c1 | -4.7 | -34.8 | 11.2 | 28.5 | -7.0 | 39.5
COc1ccc(NC(=O)c2noc3c2CCC3)cc1 | -61.4 | 4.0 | 1.7 | 57.8* | -19.5 | -122.4
CSC1=NC(=O)/C(=C\c2cccc3ccccc23)S1 | -28.2 | -9.4 | -2.4 | 25.1 | -4.0 | 56.5*
O=C(COC(=O)c1cccc(S(=O)(=O)N2CCOCC2)c1)Nc1ccc2c(c1)OCO2 | 3.4 | 11.1 | -0.7 | -4.9 | -1.0 | 3.3
Cc1[nH]c2ccccc2c1C(=O)c1cc(Cc2ccccc2)sc1N | 4.8 | . | . | . | . | .
Cc1ccc(Cn2ncc3c(N4CCN(c5ccc(C)cc5)CC4)ncnc32)cc1 | 11.8 | 4.3 | 8.2 | 60.7* | 31.4 | 16.6
Fc1ccc(CSc2ncnc3scc(-c4ccccc4)c23)cc1 | 26.5 | 42.7 | -8.6 | -7.0 | -4.0 | 20.0
COc1cc(/C=C/C(=O)c2ccc(F)cc2)cc(OC)c1OC | 39.4 | 10.4 | 2.6 | 84.2* | 25.6 | 9.9
CCCS(=O)(=O)NC(=O)C1(C)CCCN(C(=O)c2cccnc2Oc2ccccc2)C1 (configuration not stated) | 6.0 | -10.3 | 4.3 | -5.8 | -5.0 | 6.2
CCC1C/C(=C\c2cccnc2)C(=O)/C(=C/c2cccnc2)C1 (configuration not stated) | 91.6* | 93.3* | -65.6* | 104.7* | 59.4* | 108.9*
O=S(=O)(c1ccc(SCCOc2cccc(Br)c2)nc1)N1CCCC1 | -5.1 | 16.9 | -21.3 | -0.2 | -10.6 | 18.5
COc1ccc(-c2sc3ccc(N4CCOCC4)cc3c2C#CC(C)(C)O)cc1 | 2.1 | 17.2 | -6.1 | -67.6 | 1.6 | -5.5
CCn1c(SC(C)C(=O)Nc2ccc3c(c2)OCCO3)nnc1C1CC1 (configuration not stated) | -2.8 | -3.1 | 6.3 | 9.0 | -6.4 | 8.9
Cc1nc2cc(NC(=O)c3ccc(Cl)cc3)ccc2n1C | -146.7 | -10.6 | 6.0 | 50.2* | -1.7 | -163.1
SMILES | HIF-2a inh | CF NFkB block | KKLEB tox | TWEAK-Fn14 inh | TROY signal inh | Peg3 prom inh
Nc1ccc2cccc(O)c2c1 | -30.0 | 21.5 | -12.9 | 23.4 | 49.8 | -273.2
COc1ccccc1NC(=O)Nc1nc(CC(=O)N2CCN(c3ccc(F)cc3)CC2)cs1 | -2.7 | 14.3 | -20.3 | 50.9* | 39.9 | 44.9
COCCn1c(=S)[nH]c2cc(C(=O)N3CCCC(C)C3)ccc2c1=O (configuration not stated) | 25.3 | 5.3 | -8.6 | 12.8 | 10.9 | -3.8
Cc1cccc(OCCCn2c(CO)nc3ccccc32)c1 | -148.3 | 8.6 | 2.9 | -31.2 | -34.2 | -134.9
COc1ccc(-c2csc(NC(=O)CSC(C)C(=O)Nc3cc(C)on3)n2)cc1OC (configuration not stated) | 6.6 | 10.1 | 13.7 | 7.6 | 1.1 | -3.7
COc1ccc(NC(=O)C(=O)Nc2cccc3cccnc23)cc1OC | -113.6 | 0.0 | -1.3 | 104.8* | -22.5 | -60.0
CC(=O)C1=CCC(c2ccc(C)cc2)N(S(=O)(=O)c2ccc(Cl)cc2)C1 (configuration not stated) | -5.4 | 8.2 | 5.6 | 4.3 | -0.9 | 14.5
CCNc1nc2c(cnn2C)c(=O)[nH]1 | 16.6 | -20.1 | 8.9 | -10.4 | 2.3 | 7.1
COc1ccc(CC(N)c2csc(NC(=O)Nc3ccccc3C(C)C)n2)cc1 (configuration not stated) | 3.4 | -27.9 | 10.3 | -24.2 | -16.3 | 100.0*
Nc1nnc(SCc2ccc(Cl)cc2)s1 | -85.2 | 10.7 | 5.2 | 68.1* | . | -82.2
C/C(N)=C(/C#N)C(=O)CSc1nc(-c2ccccc2)c(-c2ccccc2)o1 | 5.8 | 4.9 | -4.6 | 19.9 | -0.3 | 23.7
CCCc1cc(=O)[nH]c(SCC(=O)Nc2ccc(Cl)c(S(=O)(=O)N3CCOCC3)c2)n1 | 3.3 | 3.3 | 5.0 | -13.7 | -7.2 | 5.3
CCOC(=O)Nc1ccc2nc(Sc3ccc(Cl)cc3)sc2c1 | -22.0 | -23.9 | 5.1 | 9.3 | 81.5* | 14.6
O=c1c2ccccc2sn1-c1ccccc1 | -68.9 | 0.7 | -12.9 | -10.0 | -60.8 | 65.4*
O=C1C(C=NCc2cccnc2)=C(O)c2ccccc21 | -186.2 | -6.2 | 0.2 | 26.5 | 51.5* | -205.2
CC1CCCCC1NC(=O)NC(=O)CCl (configuration not stated) | 12.7 | 11.1 | -4.6 | -2.9 | -11.5 | 55.0*
CCOc1ccc(OCC(=O)Nc2nccs2)cc1 | 37.6 | -1.6 | -8.6 | 84.9* | 64.7* | 59.0*
O=C(NCc1ccccc1F)C1CC(=O)N(Cc2ccco2)C1 (configuration not stated) | 10.8 | -29.4 | -4.2 | 0.0 | 7.9 | 22.6
CCC(C)c1ccc(S(=O)(=O)N2CCN(C(C)C(=O)NC3CCCC3)CC2)cc1 (configuration not stated) | 10.3 | -9.7 | 10.1 | 86.8* | -18.2 | 9.5
CCN(CC)C(=O)c1[nH]cnc1C(=O)Nc1ccc(C)cc1 | 1.5 | 6.1 | -5.7 | -11.0 | -2.0 | 4.8
C=CCOc1c(CNc2cccc(C(=O)O)c2)cccc1OC | -108.9 | 1.6 | 8.0 | 54.0* | 8.8 | -188.4
COc1cc(OC)c(OC)cc1CNC(=O)c1cccc(S(=O)(=O)N2CCc3ccccc3C2)c1 | 13.2 | 15.2 | -12.5 | 80.7* | 51.2* | 10.4
